# From PubChem BioAssay
# PKA-R2B activ – PKA-R2B complex activation; P22694+P31323; PKA-R2B holoenzyme dissociation, Cy5-IP20 fluorescence polarization; R2B truncated from residue 108, S112A mutant; 0% DMSO only, 100% 113 µM cGMP; activation, % at 11.4 µM; actives 0.079% (n = 340,000);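 active = activation above a cutoff set at the mean over all compounds plus 3 SD, cut at about 18% in these data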;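 note: higher means more holoenzyme dissociation and a rise in polarization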
# Target sequence (P31323 whole entry, looked up, other chains not shown, the tested form may be a part): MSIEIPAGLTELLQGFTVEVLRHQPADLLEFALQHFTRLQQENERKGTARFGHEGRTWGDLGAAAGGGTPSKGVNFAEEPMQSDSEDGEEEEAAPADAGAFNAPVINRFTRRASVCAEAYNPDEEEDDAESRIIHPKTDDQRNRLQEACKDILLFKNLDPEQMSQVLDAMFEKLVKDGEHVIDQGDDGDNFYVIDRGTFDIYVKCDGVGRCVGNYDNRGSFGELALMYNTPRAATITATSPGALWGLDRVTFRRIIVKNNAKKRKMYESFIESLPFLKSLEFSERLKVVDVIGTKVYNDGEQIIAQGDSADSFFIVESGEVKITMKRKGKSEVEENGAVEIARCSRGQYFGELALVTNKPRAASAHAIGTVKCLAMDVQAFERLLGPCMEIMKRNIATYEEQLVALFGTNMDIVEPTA
# PKA-R1A act – activators of PKA-R1A complex. PKA-R1A dissociation, Cy5-IP20 fluorescence polarization; scaled: DMSO 0%, 113 µM cGMP 100%. activation, % at 11.4 µM. actives 0.083% (n = 340,000);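 active = percent activation above the mean of all tested compounds plus 3 SD, cut at about 19% in these data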;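 note: higher means more PKAc released from R1A so a rise in polarization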
# MsrA act – activators of bovine methionine sulfoxide reductase A. purified bovine MsrA, absorbance read-out. activation, % at 10.6 µM. actives 0.3% (n = 360,000); in the data active = activation above about 7.5%;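 note: 0% = vehicle and 100% = reference activator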
# MsrA inhibitor – inhibitors of bovine MsrA; purified bovine MsrA, absorbance read-out; inhibition, % at 15.5 µM; actives 0.75% (n = 360,000); AID 651718;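 note: 0% = vehicle wells with enzyme and 100% = reference inhibitor wells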
# MsrA inh confirm – confirmation of bovine MsrA inhibitors. shares compounds with MsrA inhibitor. purified bovine MsrA, absorbance read-out. inhibition, % at 15.5 µM. actives 41% (n = 2,300). AID 651822;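 note: coupled to thioredoxin reductase with NADPH and selenocystamine and DMSO as substrate; 0% = vehicle only and 100% = full effect of reference inhibitor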
# Numbers without * were called inactive; . = no result shown. Shown are actives, neighbours in structure and some others; about 1.1% of the full set was active somewhere. Cut-off read from the data, not from the text of the source, unless noted: active = inhibition above about 4.5%; inactive = the rest.
SMILES,PKA-R2B activ,PKA-R1A act,MsrA act,MsrA inhibitor,MsrA inh confirm
CCn1c(CNC(=O)c2ccccc2Br)nnc1SCC(=O)NC1=NCCS1,1,2,-2,6.5*,1
O=C(O)CC1SC(N/N=C/c2ccc(Br)cc2)NC1=O (stereo unspecified),1,-8,-6,4.9*,2
COc1ccc(C(=O)N/C(=C/c2cccs2)C(=O)NN)cc1OC,-8,-6,-2,0,.
O=C(O)c1ccc(S(=O)(=O)NN=Cc2c[nH]c3ccccc23)cc1,-2,1,-16,2,.
CCCCOCC1CN(CCCC)S(=O)(=O)c2c(cccc2N2CCCC2)O1 (stereo unspecified),.,.,.,0,.
COc1ccc(/C(O)=C2/C(=O)C(=O)N(CCCN3CCOCC3)C2c2ccc(Cl)cc2)cc1 (stereo unspecified),1,5,-3,6.8*,2
O=C(/C=C\c1cccs1)c1c(O)ccc2ccc(=O)oc12,-4,-11,-7,5.4*,6.3*
C=CCN1C(=O)c2[nH]nc(-c3ccccc3)c2C1c1ccc(C)cc1 (stereo unspecified),.,.,.,2,.
COc1ccc(/C=C/C(=O)Nc2nc(C)c(C(=O)N(C)C)s2)cc1,-8,-1,-6,5.4*,6.5*
CCSC1=NCCN1S(=O)(=O)c1ccc(NC(C)=O)cc1,-8,11,-4,0,.
S=c1[nH]c(-c2ccccc2)cs1,-3,0,-1,2,.
OC(c1ccccc1)(c1ccccc1)C1CCN(CCCOc2ccc(-c3cccnc3)cc2)CC1,.,.,.,0,.
CCOC(=O)c1cnc(SC)nc1Sc1ccccc1Cl,-7,7,-5,8.2*,3
Cc1oc2c(C)c3oc(=O)c(CC(=O)N[C@@H](CCCNC(N)=O)C(=O)O)c(C)c3cc2c1C,2,3,-1,4.9*,2
CC(=O)c1cnc(Nc2cccc(Cl)c2Cl)s1,-11,-11,3,4.8*,2
CCCc1c(C(=O)N/N=C/c2ccc(C)o2)nnn1-c1nonc1N,-5,0,-9,5.0*,4.6*
Nc1nc2c(ncn2[C@@H]2O[C@H](C(=O)NCCc3c[nH]c4ccccc34)[C@@H](O)[C@H]2O)c(=O)[nH]1,.,.,.,0,.
CC(C)OC(=O)n1c(=S)oc2ccccc21,11,13,-1,1,.
COc1ccc(NS(=O)(=O)c2cccc(C(=O)NN=Cc3cc(Br)c(O)c(Br)c3)c2)cc1,-2,-9,-6,5.7*,4.9*
CC(=O)N(C)c1ccc(N=Nc2ccc3ncccc3c2)cc1,1,-22,-3,5.3*,4.9*
CCN=C1NC(c2cccc(F)c2)C(C(=O)OC)=C(C)N1Cc1ccccc1C(F)(F)F (stereo unspecified),.,.,.,1,.
COC(=O)[C@]12C[C@H](CC(=O)NCc3cccs3)C(=O)N(Cc3ccccc3)C1=C[C@H](C(C)C)O[C@@H]2C1CC1,.,.,.,0,.
COc1cc(C(=O)N(c2ccc(C)c(C)c2)C2C=CS(=O)(=O)C2)cc(OC)c1OC (stereo unspecified),-3,-3,-1,0,.
COC(=O)c1ccccc1NC(=O)NCc1cccnc1,0,-5,-3,0,.
CCOC(=O)C1CSCCS(=O)(=O)N1Cc1ccccc1C (stereo unspecified),.,.,.,2,.
SMILES,PKA-R2B activ,PKA-R1A act,MsrA act,MsrA inhibitor,MsrA inh confirm
O=Cc1c(-c2ccccc2)nc2ccccn12,-9,-3,-2,13*,10*
O=C(Nc1c(-c2ccccc2)nc2ccccn12)c1ccccc1,-1,3,-5,2,.
Cc1cc(OC(C)C)c2c(-c3ccccc3)cc(=O)oc2c1,-13,-12,-6,26*,22*
O=C(C1=C(O)C(=O)N(CCOCCO)C1c1cccc([N+](=O)[O-])c1)c1cccs1 (stereo unspecified),-4,-4,-8,5.0*,4
c1ccc2c(c1)nc(N1CCOCC1)c1nnnn12,-2,-5,-3,7.5*,14*
CCCN(CCC)Cc1c(C(=O)N/N=C/C(C)=C\c2ccco2)nnn1-c1nonc1N,-3,7,0,2,.
O=C(Nc1ccc2c(c1)OCCO2)C(c1ccnc2ccccc12)N1CCN(C/C=C/c2ccccc2)CC1 (stereo unspecified),.,.,-2,1,.
COc1cc(CNc2cccc3c2S(=O)(=O)N([C@H](C)c2ccccc2)C[C@@H](COCc2ccccc2)O3)cc(OC)c1OC,.,.,.,1,.
Cc1cc(C(=O)N/N=C/c2ccc[nH]2)n[nH]1,-11,-10,-6,5.3*,4
CC(=O)Oc1cc(C)cc2oc(=O)cc(-c3ccccc3)c12,1,-9,1,9.1*,1
CC(=O)COc1c(-c2ccco2)oc2ccccc2c1=O,1,-3,-5,4.8*,4
